Inconclusive results are not listed. Entries that show only a call come without a potency. The source made the active and inactive calls. Calls follow the shape of the dose curve; as a rule, active = well fitted curve in the direction sought with a large enough effect; inconclusive = small, poorly fitted or top-dose-only effect, or another doubt; inactive = no such curve, though single readings can be large; an effect the other way counts as inactive or inconclusive.
Tests used:
[1] = target: Aldehyde dehydrogenase, mitochondrial (Homo sapiens) (UniProt P05091); assay: qHTS for Inhibitors of the Aldehyde Dehydrogenase Family (ALDH2) Primary screen (AID 2061308); also: nearly all actives have a fitted effect of over 55% in size
[2] = target: Retinaldehyde dehydrogenase 3 (Homo sapiens) (UniProt P47895); assay: qHTS for Inhibitors of the Aldehyde Dehydrogenase Family (ALDH1A3) Primary screen (AID 2061315)

Q: What does the source list for `Nc1nc2c(c(N3CC[C@@H](N)C3)n1)CCCc1ccccc1-2`?
A: Potency [1]: inactive; Potency [2]: inactive

Q: Which Potency [1] does the source give for `CC(=O)C1=C(O)C2c3c[nH]c4cccc(c34)CC2C(C)(C)N(C)C1=O` (stereo unspecified) here?
A: The Potency was “inactive”.

Q: What about the Potency [2] of the same molecule?
A: Its Potency is “inactive”.

Q: `CC(=O)Nc1sc2c(c1-c1ccc3nonc3c1)CCNC2` was tested. Which Potency [1] did it give?
A: Its Potency is “inactive”.

Q: And the Potency [2]?
A: Its Potency is “inactive”.

Q: Which Potency [1] does the source give for `O=C1CCCC2=C1C1(CCCCC1)N=C(Nc1nc3ccccc3o1)N2` here?
A: The Potency was “inactive”.

Q: And the Potency [2]?
A: Its Potency is “inactive”.

Q: `COc1cccc(-c2nnc3n2N=C(c2c(OC)cccc2OC)CS3)c1OC` was tested. Which Potency [1] did it give?
A: The Potency was “inactive”.

Q: What about the Potency [2] of the same molecule?
A: The Potency was “inactive”.

Q: Which Potency [1] does the source give for `O=C(CCc1ccccc1)Nc1ncnc2c1C(c1ccccc1)c1c(ccc3ccccc13)O2` (stereo unspecified) here?
A: Its Potency is “inactive”.

Q: What about the Potency [2] of the same molecule?
A: The Potency was “inactive”.

Q: `O=C([C@H](Cc1ccc(O[S+](=O)([O-])c2cccc3cccnc23)cc1)N[S+](=O)([O-])c1cccnc1)N1CCN(c2ccccc2)CC1` was tested. Which Potency [1] did it give?
A: The Potency was “inactive”.

Q: What about the Potency [2] of the same molecule?
A: The Potency was “inactive”.

Q: `COc1cccc(NS(=O)(=O)c2ccc3c(c2)CCC(=O)N3)c1` was tested. Which Potency [1] did it give?
A: The Potency was “inactive”.

Q: And the Potency [2]?
A: Its Potency is “inactive”.

Q: With `O=S(=O)(Nc1nccs1)c1ccc(NCc2cccc(Cl)c2O)cc1` as the molecule, how does the Potency [1] read?
A: Its Potency is “inactive”.

Q: And the Potency [2]?
A: The Potency was “inactive”.

Q: What does the source list for `CC(Nc1ccc([S+](=O)([O-])Nc2nccs2)cc1)c1ccccc1` (stereo unspecified)?
A: Potency [1]: inactive; Potency [2]: inactive

Q: For `O=C(CNC(=O)c1ccccc1)OC(C(=O)Nc1ccc2c(c1)OCO2)c1ccccc1` (stereo unspecified), which Potency [1] is on record?
A: The Potency was “inactive”.

Q: What about the Potency [2] of the same molecule?
A: The Potency was “inactive”.

Q: For `Cc1ccc(S(=O)(=O)Nc2cnccc2C(=O)Nc2nc(-c3cccc(C)c3)cs2)cc1`, which Potency [1] is on record?
A: Its Potency is “inactive”.

Q: What about the Potency [2] of the same molecule?
A: Its Potency is “inactive”.

Q: `Clc1cccc(-c2nc(-c3ccc(-c4nn[nH]n4)cc3)no2)c1` was tested. Which Potency [1] did it give?
A: Its Potency is “inactive”.

Q: And the Potency [2]?
A: Its Potency is “inactive”.

Q: Which results are given for `N#Cc1cccc(-c2csc(N3CCC(C(N)=O)CC3)n2)c1`?
A: Potency [1]: inactive; Potency [2]: inactive

Q: How did the Potency [1] turn out when `COC(=O)c1ccc(O)c2ncc(-c3ccc(C(=O)NCCCN(C)C)cc3)cc12` was run?
A: Its Potency is “inactive”.

Q: What about the Potency [2] of the same molecule?
A: The Potency was “inactive”.

Q: `FC(F)(F)c1ccc(-c2nc(NCc3ccc(-c4cccnc4)cc3)c3ccccc3n2)cc1` was tested. Which Potency [1] did it give?
A: The Potency was “inactive”.

Q: What about the Potency [2] of the same molecule?
A: The Potency was “inactive”.

Q: With `Cc1cccc(-c2ccc(=O)n(CC(=O)NCCc3ccccc3)n2)c1` as the molecule, how does the Potency [1] read?
A: The Potency was “inactive”.

Q: What about the Potency [2] of the same molecule?
A: Its Potency is “inactive”.

Q: `CCCn1c(C)nc2c(NCCN3CCCCC3)nc(C)nc21` was tested. Which Potency [1] did it give?
A: The Potency was “inactive”.

Q: And the Potency [2]?
A: The Potency was “inactive”.

Q: Which Potency [1] does the source give for `O=C(Nc1ccc(S(=O)(=O)Nc2ncc(-c3ccccc3)s2)cc1)c1ccc2ccccc2c1` here?
A: Its Potency is “inactive”.

Q: What about the Potency [2] of the same molecule?
A: Its Potency is “inactive”.

Q: `CCCCN(C)C(=O)Cn1nc(-c2ccc(OC)cc2)ccc1=O` was tested. Which Potency [1] did it give?
A: Its Potency is “inactive”.

Q: And the Potency [2]?
A: The Potency was “inactive”.

Q: How did the Potency [1] turn out when `O=C(OCC#CCSc1nnc(-c2cccc3ccccc23)o1)c1ccc(Cl)cc1` was run?
A: Its Potency is “inactive”.

Q: What about the Potency [2] of the same molecule?
A: Its Potency is “inactive”.

Q: For `O=C(O)c1ccccc1-c1noc(-c2ccccc2F)n1`, which Potency [1] is on record?
A: The Potency was “inactive”.

Q: What about the Potency [2] of the same molecule?
A: The Potency was “inactive”.

Q: For `CC(C)c1ccccc1-c1ncc(F)c(NCc2ccc(-n3ccnn3)cc2)n1`, which Potency [1] is on record?
A: Its Potency is “inactive”.

Q: What about the Potency [2] of the same molecule?
A: Its Potency is “inactive”.

Q: `C=CCNc1oc(-c2ccc(-c3ccccc3)cc2)nc1C#N` was tested. Which Potency [1] did it give?
A: Its Potency is “inactive”.

Q: What about the Potency [2] of the same molecule?
A: The Potency was “inactive”.

Q: What does the source list for `COc1ccc(C2=Nn3c(nnc3-c3cccc(OC)c3OC)SC2)cc1OC`?
A: Potency [1]: inactive; Potency [2]: inactive

Q: Which Potency [1] does the source give for `CC(Nc1nc(-c2ccccc2C(F)(F)F)nc2ccccc12)c1ccc(-c2ccncc2)cc1` (stereo unspecified) here?
A: The Potency was “inactive”.

Q: What about the Potency [2] of the same molecule?
A: Its Potency is “inactive”.

Q: With `COc1ccc(Cl)cc1S(=O)(=O)N1CCN(S(=O)(=O)c2ccc3c(c2)OCCO3)CC1` as the molecule, how does the Potency [1] read?
A: Its Potency is “inactive”.

Q: And the Potency [2]?
A: The Potency was “inactive”.

Q: With `C=C(C)C(=O)OC1C(OC(C)=O)/C(C=O)=C\CC/C(CO)=C/C2OC(=O)C(=C)C21` (stereo unspecified) as the molecule, how does the Potency [1] read?
A: The Potency was “inactive”.

Q: And the Potency [2]?
A: Its Potency is “inactive”.

Q: For `CN(C)C/C=C/C(=O)Nc1cccc(C(=O)Nc2ccc(Nc3nccc(-c4cccnc4)n3)cc2)c1`, which Potency [1] is on record?
A: The Potency was “inactive”.

Q: What about the Potency [2] of the same molecule?
A: Its Potency is “inactive”.

Q: For `O=S(=O)(c1ccc2c(c1)OCCO2)C1CCN(S(=O)(=O)c2c(F)cccc2F)CC1`, which Potency [1] is on record?
A: The Potency was “inactive”.

Q: And the Potency [2]?
A: The Potency was “inactive”.

Q: Which results are given for `Cc1ccc(S(=O)(=O)Nc2cnccc2C(=O)Nc2nc(-c3ccc(F)cc3)cs2)cc1`?
A: Potency [1]: inactive; Potency [2]: inactive

Q: For `Cc1ccc(-n2cnc3cc(C(=O)N4CCCCC4)ccc32)cc1`, which Potency [1] is on record?
A: The Potency was “inactive”.

Q: What about the Potency [2] of the same molecule?
A: The Potency was “inactive”.

Q: With `O=C(OCC#CCSc1nnc(-c2c[nH]c3ccccc23)o1)c1ccc(F)cc1` as the molecule, how does the Potency [1] read?
A: The Potency was “inactive”.

Q: What about the Potency [2] of the same molecule?
A: Its Potency is “inactive”.

Q: For `CC(=O)c1ccc(N2CCN(S(=O)(=O)c3ccc4c(c3)C(=O)OC4)CC2)cc1`, which Potency [1] is on record?
A: Its Potency is “inactive”.

Q: And the Potency [2]?
A: Its Potency is “inactive”.

Q: With `C=C1C(=O)OC2/C=C(\COC(C)=O)CC/C=C(\C=O)CC(OC(=O)CC(C)C)C12` (stereo unspecified) as the molecule, how does the Potency [1] read?
A: The Potency was “inactive”.

Q: And the Potency [2]?
A: The Potency was “inactive”.

Q: How did the Potency [1] turn out when `CONC(=O)C[C@@H](C#N)NC(=O)[C@@H]1CCCN1C(=O)[C@@H](NC(=O)c1ccc(N)c(Cl)c1)C(C)(C)C` was run?
A: Its Potency is “inactive”.

Q: And the Potency [2]?
A: Its Potency is “inactive”.

Q: Which results are given for `c1ccc(CN(Cc2ccccc2)Cc2nnc(-c3cc4ccccc4[nH]3)o2)cc1`?
A: Potency [1]: inactive; Potency [2]: inactive

Q: Which Potency [1] does the source give for `c1ccc(-n2cc(-c3nnc4n3CCCCC4)c3ccccc32)cc1` here?
A: The Potency was “inactive”.

Q: And the Potency [2]?
A: Its Potency is “inactive”.

Q: With `O=C(Cc1ccc(Cl)c(Cl)c1)Nc1ccc([S+](=O)([O-])Nc2nnc(-c3ccccn3)s2)cc1` as the molecule, how does the Potency [1] read?
A: The Potency was “inactive”.

Q: And the Potency [2]?
A: Its Potency is “inactive”.

Q: With `O=C1CCCC2=C1C(c1[nH]ncc1Cl)N=C(Nc1nc3ccc(Cl)cc3o1)N2` (stereo unspecified) as the molecule, how does the Potency [1] read?
A: Its Potency is “inactive”.

Q: What about the Potency [2] of the same molecule?
A: The Potency was “inactive”.

Q: Which results are given for `O=S(=O)(c1cccc(F)c1)N1CCN(S(=O)(=O)c2ccc3c(c2)OCCO3)CC1`?
A: Potency [1]: inactive; Potency [2]: inactive

Q: `C/C=C/c1ccc2c(c1)[C@@H](C)[C@H](c1ccc(O)cc1)O2` was tested. Which Potency [1] did it give?
A: The Potency was “inactive”.

Q: And the Potency [2]?
A: Its Potency is “inactive”.

Q: What does the source list for `O=C(CSc1nc2ccc(S(=O)(=O)N3CCOCC3)cc2[nH]1)N1CCOCC1`?
A: Potency [1]: inactive; Potency [2]: inactive

From PubChem BioAssay (NCATS)
